BJeLR viab HTS – lowers viability of BJeLR cells | BJeLR fibroblasts viability, CellTiterGlo ATP luminescence, 48 h; HRASV12, hTERT and SV40 LT/ST transformed | 0.64% of 30,000 active | viability loss activity score, % (test concentration not listed); in the data active means viability loss activity score above about 50%; inconclusive means no clear call, values can overlap the other calls; inactive means below about 35%;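 further: higher score means fewer live cells and less ATP luminescence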
ROS inducer – inducers of reactive oxygen species in cancer cells | ROS induction (% of piperlongumine), % at 10 µM | U2OS ROS induction, H2DCF-DA fluorescence | AID 624156 | 2% of 46,000 active; in the data active means ROS induction above about 79%, passing the limit was not always enough; inconclusive means no clear call, values can overlap the other calls
MITF inhib – inhibitors of MITF | TRPM1 promoter luciferase, luminescence, 24 h | inhibition, % (concentration not given with the values) | 0.28% of 37,000 active; in the data active means inhibition above about 85%; inconclusive means no clear call, values can overlap the other calls; inactive means below about 68%;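 further: human melanocyte line stably carrying TRPM1 promoter luciferase reporter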
YB-1 expr inh – YB-1 expression inhibition. U2OS, qRT-PCR YB-1 vs CDIP delta delta Cp, 16 h; hits give high values; zero = DMSO, each unit about twofold. delta delta Cp (YB-1 minus CDIP) (no concentration beside the values). 0.37% of 30,000 active. AID 434959;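 active means delta delta Cp rounded down to an integer at or above 3, about 3 SD of DMSO wells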;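 further: higher means less YB-1 transcript or more CDIP transcript relative to DMSO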
A number is an active result; i = inactive; ? = inconclusive; nt = not tested or not shown. In the library only some 2.5% were active in any assay of this set; here they are far more common.

SMILES | BJeLR viab HTS | ROS inducer | MITF inhib | YB-1 expr inh
N#Cc1c(N2CCN(C(=S)NCc3ccccc3)CC2)nc(-c2ccccc2)c2c1CCCC2 | i | 140 | nt | nt
OCCN(CCO)c1nc(-c2ccccc2)nc2sc(-c3ccccc3)cc12 | nt | 116 | i | nt
Cc1ccc(-c2nnc(N3CCN(C(=O)CSc4nc(C)cc(C)n4)CC3)c3ccccc23)cc1 | nt | nt | i | nt
COCCOC(=O)N1C(=O)[C@@]2(c3cc(C#CCC(C(=O)OC)C(=O)OC)ccc31)[C@H](C(N)=O)[C@H]1C(=O)O[C@H](c3ccccc3)[C@H](c3ccccc3)N1[C@@H]2c1ccc(OCCO)cc1 | nt | ? | nt | i
CCOC(=O)c1nc(Nc2cccc(C)c2C)c2ccccc2n1 | i | nt | nt | nt
C=C(C)C(=O)OC1CC(CO)CCC/C(CO)=C\C2OC(=O)C(=C)C21 (stereo not drawn) | nt | i | nt | i
CCC(CC)NC(=O)C(C)Oc1ccccc1 (stereo not drawn) | i | nt | nt | nt
C[C@H](CO)N1C[C@H](C)[C@H](CN(C)S(=O)(=O)c2cccs2)Oc2ncc(C#CC(C)(C)O)cc2C1=O | nt | i | nt | 9.9
C=C1[C@@H](C2=CC(=O)OC2)CC[C@@]2(O)[C@@H]1CC1[C@H]2CC[C@@H]2C[C@@H](O[C@H]3O[C@@H](C)[C@@H](O[C@@H]4O[C@H](CO[C@@H]5O[C@H](CO)[C@@H](O)[C@H](O)[C@H]5O)[C@@H](O)[C@H](O)[C@H]4O)[C@H](OC)[C@H]3O)CC[C@]12C (stereo partly drawn) | nt | i | nt | i
COCCOC(=O)N1C(=O)[C@@]2(c3cc(C#CCC(C(=O)OC)C(=O)OC)ccc31)[C@H](C(=O)N1CCN(c3ncccn3)CC1)[C@H]1C(=O)O[C@H](c3ccccc3)[C@H](c3ccccc3)N1[C@@H]2c1ccc(O)cc1 | nt | i | nt | i
Cc1cc(C)nc(NC(N)=NCc2ccccc2Cl)n1 | 77 | i | nt | nt
S=C(NCc1ccccc1)N1CCn2c(nc3ccccc32)C1 | i | nt | nt | nt
CSc1sc(-c2ccnc(SCC(=O)C(C)(C)C)n2)c2c1C(=O)CC(C)(C)C2 | i | 139 | i | i
CCOC(=O)c1c(CS(=O)c2ccc(Cl)cc2)oc2c(F)c(F)c(F)c(F)c12 (stereo not drawn) | i | i | nt | nt
CC(C)(C)c1ccc2c(c1)NC(=O)CO2 | i | i | nt | nt
O=C1C2CC=CCC2C(=O)N1Cc1ccccc1 (stereo not drawn) | i | i | nt | nt
CC(=O)N1c2ccc(S(=O)(=O)N3CCc4ccccc43)cc2CC1C (stereo not drawn) | i | nt | nt | nt
CCCN(CCC)S(=O)(=O)c1ccc(C(=O)Nc2ccc3sc(SC)nc3c2)cc1 | i | 168 | nt | nt
COc1ccc(-c2cc(-c3cccs3)nc(SC(C(=O)O)c3ccccc3)c2C#N)cc1 (stereo not drawn) | nt | 149 | i | nt
N#Cc1c(-c2ccccc2)cc(-c2cccs2)nc1SCS(=O)Cc1ccccc1 (stereo not drawn) | i | 108 | nt | nt
COc1cccc(NC(=O)C(C)Sc2nc(-c3ccccc3)cc(C(F)(F)F)n2)c1 (stereo not drawn) | i | nt | nt | nt
COc1c(-c2coc3cc4c(cc3c2=O)CC(O)C(C)(C)O4)ccc2c1C=CC(C)(C)O2 (stereo not drawn) | i | i | 99 | i
C[C@H](CO)N1C[C@H](C)[C@@H](CN(C)Cc2ccc(-c3ccccc3)cc2)Oc2c(NC(=O)CCCCCC(=O)Nc3ccccc3N)cccc2C1=O | nt | 117 | i | i
COc1cc(C(=O)OC[C@@]2(O)CO[C@H](OC3C(CO)OC(OC(C)/C=C/C4(O)C(C)CC(O)CC4(C)C)C(O)C3O)[C@@H]2O)cc(OC)c1O (stereo partly drawn) | i | i | i | 3.5
O=C1C=CC(O)(/C=C/C(=O)OC[C@H]2O[C@@H](Oc3ccc(O)cc3)[C@H](O)[C@@H](OC(=O)/C=C/C3(O)C=CC(=O)C=C3)[C@@H]2O)C=C1 | i | 127 | i | i
SMILES | BJeLR viab HTS | ROS inducer | MITF inhib | YB-1 expr inh
O=S(=O)(c1ccc(Cl)cc1)N1CCc2ccccc21 | i | 87 | i | i
COCCOC(=O)N1C(=O)[C@@]2(c3cc(C#CCC(C(=O)OC)C(=O)OC)ccc31)[C@H](C(=O)N1CCN(c3ncccn3)CC1)[C@H]1C(=O)O[C@H](c3ccccc3)[C@H](c3ccccc3)N1[C@@H]2c1ccccc1OCCO | nt | 80 | nt | i
COC(=O)c1sccc1S(=O)(=O)Nc1ccc2c(c1)OCCO2 | i | nt | nt | nt
COC(=O)C1=C(O)/C(=C/c2ccc(O)cc2)SC1=Nc1ccccc1 | i | 164 | nt | nt
S=C(c1cn(Cc2ccccc2)c2ccccc12)N1CCCCC1 | i | i | nt | nt
CCOC(=O)c1c(C(C)(C)C)oc2ccc(OCC(=O)OC)cc12 | i | i | i | i
CC1CCC/C=C/C(=O)c2c(O)cc(O)cc2CC(=O)O1 (stereo not drawn) | i | 91 | i | i
CC(C)c1ccc(NC(=O)c2cc(F)cc3c2OCOC3)cc1 | i | nt | nt | nt
N#CC(C#N)=C(Nc1ccccc1Cl)SCc1cccc(F)c1 | i | i | 89 | i
C=C1C(=O)OC2/C=C(\CO)C(OC(C)=O)C/C=C(/C)CC(OC(=O)/C(C)=C\CO)C12 (stereo not drawn) | i | i | i | 4.7
CC(C)=CCOc1cc(C)cc2oc(=O)cc(-c3ccccc3)c12 | i | 84 | nt | nt
CCOC(=O)c1nn(-c2ccccc2)c(C#N)c1NC(=O)c1nn(CC)cc1Br | i | 166 | i | i
COc1cccc(-c2ncc(-c3ccccc3)o2)c1 | i | 85 | i | i
CCCn1c2ccc(C)cc2c2nnc(SCCN3CCOCC3)nc21 | i | 142 | i | i
C[N+]1(C)C2CC[C@H]1CC(OC(=O)C(O)c1ccccc1)C2 (stereo partly drawn) | i | i | i | i
Cn1c(SCc2nc(-c3ccc(Br)cc3)no2)nnc1-c1ccco1 | nt | i | i | nt
CCOc1ccc(-n2cc(-c3ccccc3)c3c(SCC)ncnc32)cc1 | i | nt | nt | nt
CN(C)CCCNc1oc(-c2ccc(F)cc2)nc1C#N | i | nt | nt | nt
CC(C)Cn1c(SCc2ccccc2)nnc1-c1ccncc1 | i | i | nt | nt
O=C1N=C(N2CCOCC2)SC1=C1CCCC1 | i | i | nt | nt
COc1ccc(NC(=O)COc2ccccc2[N+](=O)[O-])cc1Cl | nt | i | i | nt
CCOC(=O)c1c(C)n(-c2cccc(C)c2)c2ccc(O)cc12 | i | i | i | i
CC(/C=C/C1(O)C(C)CC(O)CC1(C)C)OC1OC(CO)C(O)C(O)C1O (stereo not drawn) | nt | i | nt | i
Cc1sc2ncn(CC(=O)Nc3ccc(Oc4ccccc4)cc3)c(=O)c2c1C | nt | i | i | nt
C=CCSc1c2c(c(C#N)c3nc4ccccc4n13)CCC2 | i | 103 | i | i
COCCOC(=O)N1C(=O)[C@@]2(c3cc(C#CC4(O)CCCCCC4)ccc31)[C@H](C(=O)N1CCN(c3ncccn3)CC1)[C@H]1C(=O)O[C@H](c3ccccc3)[C@H](c3ccccc3)N1[C@@H]2c1ccccc1OCCO | nt | 84 | nt | i

Compound activity as filed in PubChem.
